test system: HCI01 (cells of a triple-negative basal-like breast cancer xenograft); assay: cell viability of combination (% of vehicle); higher = less cytotoxic; conditions: 1 µM; 72 h; partner dose: 10 nM
Method: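 PDX cells were treated for 72 h with each drug at 1 µM plus afatinib (10 nM; 1 µM for WHIM30). Luciferase viability is expressed as percent of vehicle.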

Compound | cell viability of combination
Nc1c(CC(=O)[O-])cccc1C(=O)c1ccccc1.O.[Na+] [Amfenac Sodium Monohydrate] + CN(C)C/C=C/C(=O)Nc1cc2c(Nc3ccc(F)c(Cl)c3)ncnc2cc1O[C@H]1CCOC1 [Afatinib] | 54.7
Cc1nc(Nc2ncc(C(=O)Nc3c(C)cccc3Cl)s2)cc(N2CCN(CCO)CC2)n1 + CN(C)C/C=C/C(=O)Nc1cc2c(Nc3ccc(F)c(Cl)c3)ncnc2cc1O[C@H]1CCOC1 [Afatinib] | 41.5
COc1cccc2c1C(=O)c1c(O)c3c(c(O)c1C2=O)CC(O)(C(=O)CO)CC3OC1CC(N)C(O)C(C)O1 (configuration not stated) [Doxorubicin] + CN(C)C/C=C/C(=O)Nc1cc2c(Nc3ccc(F)c(Cl)c3)ncnc2cc1O[C@H]1CCOC1 [Afatinib] | 43.8
O=C(c1ccc(F)c(F)c1Nc1ccc(I)cc1F)N1CC(O)(C2CCCCN2)C1 (configuration not stated) [Cobimetinib] + CN(C)C/C=C/C(=O)Nc1cc2c(Nc3ccc(F)c(Cl)c3)ncnc2cc1O[C@H]1CCOC1 [Afatinib] | 42.2
Cl.Cl.Fc1ccc(C(c2ccc(F)cc2)N2CCN(CC=Cc3ccccc3)CC2)cc1 [Flunarizine 2HCl] + CN(C)C/C=C/C(=O)Nc1cc2c(Nc3ccc(F)c(Cl)c3)ncnc2cc1O[C@H]1CCOC1 [Afatinib] | 63.3
CNC(=O)c1cc(Oc2ccc(NC(=O)Nc3ccc(Cl)c(C(F)(F)F)c3)c(F)c2)ccn1.Cl [Regorafenib hydrochloride] + CN(C)C/C=C/C(=O)Nc1cc2c(Nc3ccc(F)c(Cl)c3)ncnc2cc1O[C@H]1CCOC1 [Afatinib] | 52
CC(=O)C1(O)Cc2c(O)c3c(c(O)c2C(OC2CC(N)C(O)C(C)O2)C1)C(=O)c1ccccc1C3=O.Cl (configuration not stated) [Idarubicin HCl] + CN(C)C/C=C/C(=O)Nc1cc2c(Nc3ccc(F)c(Cl)c3)ncnc2cc1O[C@H]1CCOC1 [Afatinib] | 131
C[C@H]1O[C@@H](O[C@H]2[C@@H](O)C[C@H](O[C@H]3[C@@H](O)C[C@H](O[C@H]4CC[C@@]5(C)[C@H](CC[C@@H]6[C@@H]5C[C@@H](O)[C@]5(C)[C@@H](C7=CC(=O)OC7)CC[C@]65O)C4)O[C@@H]3C)O[C@@H]2C)C[C@H](O)[C@@H]1O [Digoxin] + CN(C)C/C=C/C(=O)Nc1cc2c(Nc3ccc(F)c(Cl)c3)ncnc2cc1O[C@H]1CCOC1 [Afatinib] | 27.8
O=C1C=CC=CC1=C1NC(=C2C=CC=CC2=O)N(c2ccc(C(=O)O)cc2)N1 [Deferasirox] + CN(C)C/C=C/C(=O)Nc1cc2c(Nc3ccc(F)c(Cl)c3)ncnc2cc1O[C@H]1CCOC1 [Afatinib] | 43.2
CC[C@@]1(O)C(=O)OCc2c1cc1n(c2=O)Cc2cc3c(CN(C)C)c(O)ccc3nc2-1.Cl [Topotecan HCl] + CN(C)C/C=C/C(=O)Nc1cc2c(Nc3ccc(F)c(Cl)c3)ncnc2cc1O[C@H]1CCOC1 [Afatinib] | 41.4
CCOC(=O)C1=C(COCCN)NC(C)=C(C(=O)OC)C1c1ccccc1Cl.O=S(=O)(O)c1ccccc1 (configuration not stated) [Amlodipine Besylate] + CN(C)C/C=C/C(=O)Nc1cc2c(Nc3ccc(F)c(Cl)c3)ncnc2cc1O[C@H]1CCOC1 [Afatinib] | 59.5
Cc1cc(Nc2ncc(Cl)c(Nc3ccccc3S(=O)(=O)C(C)C)n2)c(OC(C)C)cc1C1CCNCC1 + CN(C)C/C=C/C(=O)Nc1cc2c(Nc3ccc(F)c(Cl)c3)ncnc2cc1O[C@H]1CCOC1 [Afatinib] | 44.4
COc1cc(C(=O)NS(=O)(=O)c2ccccc2C)ccc1Cc1cn(C)c2ccc(NC(=O)OC3CCCC3)cc12 [Zafirlukast] + CN(C)C/C=C/C(=O)Nc1cc2c(Nc3ccc(F)c(Cl)c3)ncnc2cc1O[C@H]1CCOC1 [Afatinib] | 61.4
CC[C@@]1(O)C(=O)OCc2c1cc1n(c2=O)Cc2cc3c(CN(C)C)c(O)ccc3nc2-1 [Topotecan] + CN(C)C/C=C/C(=O)Nc1cc2c(Nc3ccc(F)c(Cl)c3)ncnc2cc1O[C@H]1CCOC1 [Afatinib] | 40.1
Cl.Fc1ccc(C2CCNCC2COc2ccc3c(c2)OCO3)cc1 (configuration not stated) [Paroxetine HCl] + CN(C)C/C=C/C(=O)Nc1cc2c(Nc3ccc(F)c(Cl)c3)ncnc2cc1O[C@H]1CCOC1 [Afatinib] | 52.3
COc1cc2ncnc(Nc3ccc(F)c(Cl)c3)c2cc1NC(=O)C=CCN1CCCCC1 + CN(C)C/C=C/C(=O)Nc1cc2c(Nc3ccc(F)c(Cl)c3)ncnc2cc1O[C@H]1CCOC1 [Afatinib] | 45.1

Compound | cell viability of combination
CN1CCN(CCOc2cc(OC3CCOCC3)c3c(Nc4c(Cl)ccc5c4OCO5)ncnc3c2)CC1 [Saracatinib (AZD0530)] + CN(C)C/C=C/C(=O)Nc1cc2c(Nc3ccc(F)c(Cl)c3)ncnc2cc1O[C@H]1CCOC1 [Afatinib] | 41.1
CC(=O)c1cc2c(o1)C(=O)c1ccccc1C2=O [Napabucasin] + CN(C)C/C=C/C(=O)Nc1cc2c(Nc3ccc(F)c(Cl)c3)ncnc2cc1O[C@H]1CCOC1 [Afatinib] | 16.2
Oc1c(Cl)cc(Cl)c2cccnc12 [Chloroxine] + CN(C)C/C=C/C(=O)Nc1cc2c(Nc3ccc(F)c(Cl)c3)ncnc2cc1O[C@H]1CCOC1 [Afatinib] | 56.1
CNC(=O)c1cc(Oc2ccc(NC(=O)Nc3ccc(Cl)c(C(F)(F)F)c3)c(F)c2)ccn1 [Regorafenib] + CN(C)C/C=C/C(=O)Nc1cc2c(Nc3ccc(F)c(Cl)c3)ncnc2cc1O[C@H]1CCOC1 [Afatinib] | 46.8
C=C1C(=CC=C2CCCC3(C)C2CCC3C(C)C=CC(C)C(C)C)CC(O)CC1O (configuration not stated) [Doxercalciferol] + CN(C)C/C=C/C(=O)Nc1cc2c(Nc3ccc(F)c(Cl)c3)ncnc2cc1O[C@H]1CCOC1 [Afatinib] | 44.8
CN(C)CC=CC(=O)Nc1cc2c(Nc3ccc(F)c(Cl)c3)ncnc2cc1OC1CCOC1 (configuration not stated) [Afatinib (BIBW2992)] + CN(C)C/C=C/C(=O)Nc1cc2c(Nc3ccc(F)c(Cl)c3)ncnc2cc1O[C@H]1CCOC1 [Afatinib] | 44.6
CC(C)(C)Cn1c(N)nc2ccc(-c3[nH]c(C(C)(C)C)nc3-c3ccc(F)cc3)nc21.CS(=O)(=O)O.CS(=O)(=O)O + CN(C)C/C=C/C(=O)Nc1cc2c(Nc3ccc(F)c(Cl)c3)ncnc2cc1O[C@H]1CCOC1 [Afatinib] | 35.9
Clc1ccc(C(Cn2ccnc2)OCc2ccc(Sc3ccccc3)cc2)c(Cl)c1.O=[N+]([O-])O (configuration not stated) [Fenticonazole Nitrate] + CN(C)C/C=C/C(=O)Nc1cc2c(Nc3ccc(F)c(Cl)c3)ncnc2cc1O[C@H]1CCOC1 [Afatinib] | 49.2
CCOC(=O)c1c(CSc2ccccc2)n(C)c2cc(Br)c(O)c(CN(C)C)c12.Cl [Arbidol HCl] + CN(C)C/C=C/C(=O)Nc1cc2c(Nc3ccc(F)c(Cl)c3)ncnc2cc1O[C@H]1CCOC1 [Afatinib] | 55.3
Cc1c(Cl)cccc1Nc1ccccc1C(=O)O [Tolfenamic Acid] + CN(C)C/C=C/C(=O)Nc1cc2c(Nc3ccc(F)c(Cl)c3)ncnc2cc1O[C@H]1CCOC1 [Afatinib] | 57.3
Clc1ccc(CSC(Cn2ccnc2)c2ccc(Cl)cc2Cl)cc1.O=[N+]([O-])O (configuration not stated) [Sulconazole Nitrate] + CN(C)C/C=C/C(=O)Nc1cc2c(Nc3ccc(F)c(Cl)c3)ncnc2cc1O[C@H]1CCOC1 [Afatinib] | 62.8
COC(=O)C1=C(C)NC(C)=C(C(=O)OC2CCCN(Cc3ccccc3)C2)C1c1cccc([N+](=O)[O-])c1.Cl (configuration not stated) [Benidipine HCl] + CN(C)C/C=C/C(=O)Nc1cc2c(Nc3ccc(F)c(Cl)c3)ncnc2cc1O[C@H]1CCOC1 [Afatinib] | 53.4
CC(NCCCc1cccc(C(F)(F)F)c1)c1cccc2ccccc12 (configuration not stated) [Cinacalcet] + CN(C)C/C=C/C(=O)Nc1cc2c(Nc3ccc(F)c(Cl)c3)ncnc2cc1O[C@H]1CCOC1 [Afatinib] | 51.6
COc1cc2nccc(Oc3ccc(NC(=O)C4(C(=O)Nc5ccc(F)cc5)CC4)cc3)c2cc1OC.O=C(O)CC(O)C(=O)O [Cabozantinib malate (XL184)] + CN(C)C/C=C/C(=O)Nc1cc2c(Nc3ccc(F)c(Cl)c3)ncnc2cc1O[C@H]1CCOC1 [Afatinib] | 50.8
Cc1nc(NC(=O)N2CCCC2C(N)=O)sc1-c1ccnc(C(C)(C)C(F)(F)F)c1 (configuration not stated) + CN(C)C/C=C/C(=O)Nc1cc2c(Nc3ccc(F)c(Cl)c3)ncnc2cc1O[C@H]1CCOC1 [Afatinib] | 46.9
C1=C\COCc2cc(ccc2OCCN2CCCC2)Nc2nccc(n2)-c2cccc(c2)COC/1 [Pacritinib] + CN(C)C/C=C/C(=O)Nc1cc2c(Nc3ccc(F)c(Cl)c3)ncnc2cc1O[C@H]1CCOC1 [Afatinib] | 37.8

— the supplement of paper PMC6992640
